Results with a measured potency or affinity are listed apart. Results filed as inconclusive are left out. Calls of active or inactive are those of the source.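 How the source made its calls: active means falling signal with fitted half-maximal potency no higher than twice the top valid tested dose; inconclusive means poor fit quality, or flat fit spanning -70% to -30%; inactive means potency over limit, rising signal, or flat fit inside 30%.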
Assay: Cryptococcus neoformans growth inhibition, dose response, Alamar Blue, cherry-picks (AID 686998)
Details: 24 h; series mostly up to 35 µM; activity change, negative = inhibition: at the top concentration

Activity change, negative = inhibition, inactive:
CC(C)NC(=O)N(C)C[C@H]1OCCCC[C@H](C)Oc2ccc(NC(=O)c3ccccc3)cc2C(=O)N([C@@H](C)CO)C[C@@H]1C -10.7%
CCCN1C[C@H](C)[C@@H](OC)CN(C)C(=O)c2cc(NC(=O)c3cccc(F)c3)ccc2OC[C@@H]1C -15.1%
O=C(Nc1ccccc1N1CCOCC1)c1cccc([N+](=O)[O-])c1 -0.333%
CCCNC(C)C(=O)Nc1ccccc1C (stereo not drawn) -44.5%
COCCNC(=O)C[C@@H]1C[C@H]2c3cc(NC(=O)C4CCOCC4)ccc3O[C@H]2[C@H](CO)O1 18.5%
O=C(NC1CCCCC1)N[C@H]1C=C[C@@H](CC(=O)N2CCOCC2)O[C@@H]1CO -33.8%
COCCNC(=O)C[C@H]1C[C@@H]2c3cc(NC(=O)C4CCC4)ccc3O[C@@H]2[C@H](CO)O1 -31%
O=C(NCCN1CCCCC1)[C@H]1N[C@H]2c3ccc(-c4ccncc4)c(=O)n3C[C@H]2[C@@H]1CO 34.4%
C[C@H](O)C#Cc1ccc2c(c1)O[C@H](CN(C)Cc1ccncc1)[C@H](C)CN([C@H](C)CO)S2(=O)=O -25%
C[C@H]1CN([C@@H](C)CO)C(=O)c2ccccc2-c2ccccc2CO[C@H]1CN(C)S(=O)(=O)c1cccc(C#N)c1 -12.2%
Cc1cccc(C)c1NC(=O)CN(C)C(=O)C1CC1C (stereo not drawn) 22.4%
Cc1noc(C)c1S(=O)(=O)Nc1ccc2c(c1)C(=O)N([C@@H](C)CO)C[C@@H](C)[C@@H](CN(C)Cc1ccccc1)OCCCC[C@H](C)O2 20.1%
CCN(Cc1ccccc1)C(=O)COc1ccccc1 2.34%

Reference: PubChem BioAssay
